Assay outcomes deposited in PubChem by The Scripps Research Institute Molecular Screening Center.
SMARCA2 act: SMARCA2 function activation, primary screen; MG213 cells, MMTV-luciferase reporter, dexamethasone, overnight; activation, % at 9.1 µM; 370,000 compounds, 1% hits; in the data active = activation above about 7.8%;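 note: 0% = vehicle wells and 100% = reference activator wells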
DAX1 inh-1: NR0B1 (DAX1) inhibition; P51843; 340,000 compounds, 0.99% hits; inhibition, % at 6.75 µM; HEK293 Gal4-DAX1 luciferase reporter, luminescence;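 active = inhibition above the mean over all tested compounds plus 3 SD, cut at about 4.2% in these data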;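 note: 0% = DAX1-transfected cells with DMSO and 100% = empty-vector control cells with DMSO; inhibition shows as a rise in luminescence from relieved DAX1 repression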
Target sequence (P51843 207-470 limits assumed): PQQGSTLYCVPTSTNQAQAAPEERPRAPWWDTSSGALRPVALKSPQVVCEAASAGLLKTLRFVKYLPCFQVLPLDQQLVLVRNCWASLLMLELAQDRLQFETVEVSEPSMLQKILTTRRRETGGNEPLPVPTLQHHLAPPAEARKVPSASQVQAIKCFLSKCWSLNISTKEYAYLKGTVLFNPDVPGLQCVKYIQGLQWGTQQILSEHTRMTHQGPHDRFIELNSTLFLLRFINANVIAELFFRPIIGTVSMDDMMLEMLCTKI
ssDAF-12 act: activators of S. stercoralis DAF-12 nuclear receptor | HEK293 ssDAF-12/GRIP1 lit1-tk-luc reporter, luminescence; % of 3 µM dafachronic acid response | activation, % at 6.8 µM | 370,000 compounds, 1% hits;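 active = activation above the mean over all tested compounds plus 3 SD, cut at about 0.9% in these data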;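 note: 0% = DMSO-only wells and 100% = 3 µM delta7-dafachronic acid wells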
hgDAF12 agonist: hgDAF-12 agonism, primary luciferase screen; HEK293 GAL4-hgDAF12 UAS-luciferase reporter, agonist luminescence; normalized to butyrate control; activation, % at 6.8 µM; 370,000 compounds, 1.8% hits;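 active = activation above a cutoff set at the mean of all screened compounds plus 3 SD, cut at about 10% in these data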;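 note: 0% = DMSO wells and 100% = sodium butyrate wells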
DAX1 inh-2: DAX1 (NR0B1) inhibition, primary screen. HEK293T StAR-luciferase reporter, SF-1/DAX-1 repression relief. 370,000 compounds, 1.1% hits. inhibition, % at 6.8 µM. AID 652010;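 active = inhibition above the mean over all tested compounds plus 3 SD, cut at about 3.6% in these data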;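 note: 0% = DAX-1 cells with DMSO and 100% = cells lacking DAX-1 with DMSO; higher inhibition means more luminescence from relief of DAX-1 repression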
hcDAF-12 act: H. contortus DAF-12 activation, primary screen | HEK293 hcDAF-12 lit1-tk-luc reporter, luminescence; 0% DMSO, 100% Δ7-dafachronic acid | activation, % at 6.8 µM | 370,000 compounds, 1.4% hits;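 active = activation above the mean of all tested compounds plus 3 SD, cut at about 5.5% in these data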;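 note: 100% = response to 3 µM Δ7-dafachronic acid high control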
DAX1 inh confirm: confirmation of human DAX1 (NR0B1) inhibitors; shares compounds with DAX1 inh-2; HEK293T StAR-promoter luciferase reporter, SF-1/DAX-1 repression; inhibition, % at 6.8 µM; 2,400 compounds, 87% hits;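 active = inhibition above the average of every tested compound plus 3 SD, cut at about 3.8% in these data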;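 note: 0% = DAX-1 cells with DMSO and 100% = no DAX-1 control cells with DMSO; active compounds raise luminescence by relieving repression of the StAR reporter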
Target sequence (P51843 whole entry, looked up): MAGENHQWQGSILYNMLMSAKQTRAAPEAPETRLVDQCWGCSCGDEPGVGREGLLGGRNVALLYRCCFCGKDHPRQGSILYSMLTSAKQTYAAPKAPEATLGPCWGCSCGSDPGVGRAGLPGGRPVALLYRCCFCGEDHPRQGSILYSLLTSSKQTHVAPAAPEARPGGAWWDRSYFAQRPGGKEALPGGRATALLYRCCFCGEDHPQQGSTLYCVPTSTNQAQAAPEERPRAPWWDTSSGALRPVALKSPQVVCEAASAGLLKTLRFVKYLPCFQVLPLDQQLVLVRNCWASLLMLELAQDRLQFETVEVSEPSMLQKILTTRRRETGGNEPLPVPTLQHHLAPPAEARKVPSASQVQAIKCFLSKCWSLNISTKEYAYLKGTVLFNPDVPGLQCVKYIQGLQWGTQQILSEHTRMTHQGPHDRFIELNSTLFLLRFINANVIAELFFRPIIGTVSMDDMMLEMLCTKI
SF1 mutant ctr: counter-screen for DAX1 inhibitors: nonselective inhibitors with SF-1 AF2 mutant | shares compounds with DAX1 inh-2 | HEK293 StAR-luciferase, luminescence | inhibition, % at 6.8 µM | 2,400 compounds, 78% hits | AID 652136;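 active = inhibition above the mean of all tested compounds plus 3 SD, cut at about 3% in these data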;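 note: 0% = DAX-1 transfected cells with DMSO and 100% = cells without DAX-1 with DMSO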
SMARCA2 act conf: confirmation of SMARCA2 (BRM) function activators. 3,500 compounds, 30% hits. AID 652260. MG213 cells, MMTV-luciferase with dexamethasone, luminescence, overnight; MG213 cells expressing E1A, Rb sequestered; DMSO wells 0%, reference activator 100%. activation, % at 9.1 µM. shares compounds with SMARCA2 act;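 active = activation above its plate's cutoff, the mean activation of tested wells plus 3 SD, cut at about 7.9% in these data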
VP16 Luc act: activates GAL4-VP16 luciferase, flagging SMARCA2 activator hits; AID 686939; HEK293 GAL4-VP16 pG5luc reporter, luciferase luminescence; scaled: DMSO wells 0%, SAHA wells 100%; shares compounds with SMARCA2 act; activation, % at 9.1 µM; 3,500 compounds, 41% hits;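 active = activation above the solvent-only control well mean plus 3 SD, averaged across control plates, cut at about 5.2% in these data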
LXR ag: LXR-beta agonism as hcDAF-12 counter-screen; activation, % at 6.8 µM; HEK293 Gal4-LXR tk-luc reporter, luminescence, 24 h; normalized: DMSO 0%, positive control 100%; AID 743027; shares compounds with hcDAF-12 act; 3,400 tested, under 10 active;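 active = mean percent activation of the reporter above a cutoff set as the average over tested compounds plus their standard deviation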
hcDAF12 ag: hcDAF-12 agonism, confirmation assay | shares compounds with hcDAF-12 act | activation, % at 6.8 µM | HEK293 hcDAF-12 lit1-tk-luc reporter, luminescence; % of Δ7-dafachronic acid response | 3,400 compounds, 61% hits;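 active = mean activation across triplicate tests above the threshold derived from the earlier primary screen, cut at about 5.5% in these data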;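 note: 0% = DMSO only wells and 100% = 3 µM Δ7-dafachronic acid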
hgDAF12 ag: confirmation of H. glycines DAF-12 agonists. 3,300 compounds, 80% hits. HEK293 GAL4-hgDAF12 luciferase reporter, agonist mode; percent of butyrate response. activation, % at 6.8 µM. shares compounds with hgDAF12 agonist;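 active = mean activation over triplicate wells above the hit cutoff derived from the earlier primary screen, cut at about 11% in these data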;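 note: 0% = DMSO low control and 100% = 2 mM sodium butyrate high control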
LXR ag 2: counter-screen for DAF-12 agonists: agonists of human LXR-beta | 3,300 tested, under 10 active | activation, % at 6.8 µM | shares compounds with hgDAF12 agonist | HEK293 Gal4-LXR luciferase reporter, 24 h | AID 743051;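 active = mean activation of the triplicate above a set limit carried over from the primary screen, none filed active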
Starred values were filed as active, the others as inactive; nt = no result shown. Sampled rows, rich in hits. Any-hit rate of the full collection: about 4.8%.

SMILES	SMARCA2 act	DAX1 inh-1	ssDAF-12 act	hgDAF12 agonist	DAX1 inh-2	hcDAF-12 act	SMARCA2 act conf	VP16 Luc act	others
O=S(=O)(c1ccccc1)c1nc(-c2cccs2)oc1NCC1CCCO1 (configuration not stated)	1.3	1.3	-1.3	1.0	-1.3	-1.4	nt	nt
O=C(Nc1nc2ccccc2[nH]1)C1CCCC1	1.3	0.6	0.0	14.8*	4.9*	3.6	nt	nt	DAX1 inh confirm=6.5*;SF1 mutant ctr=5.7*;hgDAF12 ag=13.1*;LXR ag 2=1.1
CCCCNc1c([N+](=O)[O-])cc(C(=O)O)cc1[N+](=O)[O-]	-2.5	-0.2	-1.4	-1.3	0.0	-1.1	nt	nt
Cn1c(=NC(=O)CS(=O)(=O)c2ccccc2)sc2ccccc21	1.7	1.1	0.6	1.1	1.3	2.8	nt	nt
COc1ccc(-c2coc3cc(OC)ccc3c2=O)cc1	5.9	4.0	-0.3	19.3*	5.8*	5.2	nt	nt	DAX1 inh confirm=11.9*;SF1 mutant ctr=7.0*;hgDAF12 ag=12.8*;LXR ag 2=0.9
CCCCOC(=O)c1nnc(-c2ccc(Cl)cc2)o1	-4.4	0.4	-1.4	2.0	0.5	0.0	nt	nt
Nc1c(C(=O)Nc2ccc(Cl)cc2)oc2ccccc12	4.2	4.3*	2.2*	20.3*	6.4*	21.7*	nt	nt	DAX1 inh confirm=15.2*;SF1 mutant ctr=10.8*;LXR ag=2.0;hcDAF12 ag=15.7*;hgDAF12 ag=24.2*;LXR ag 2=1.2
Cc1ccc2cc(CCNC(=O)c3cccc([N+](=O)[O-])c3)c(=O)[nH]c2c1	-1.3	0.7	-0.8	4.2	-0.3	0.6	nt	nt
O=C(NCCCn1ccnc1)c1cc2ccccc2oc1=O	1.3	1.3	-0.7	-0.3	0.8	2.1	nt	nt
O=C(/C=C/Nc1cccc(O)c1)c1ccccc1	8.1*	-2.0	-0.2	7.0	6.6*	7.0*	6.4	8.1*	DAX1 inh confirm=12.5*;SF1 mutant ctr=6.0*;LXR ag=2.0;hcDAF12 ag=12.6*
O=C(/C=C/c1ccco1)N1CCc2ccccc21	9.6*	-0.3	1.5*	15.8*	10.2*	15.6*	16.5*	10.0*	DAX1 inh confirm=12.9*;SF1 mutant ctr=6.4*;LXR ag=1.6;hcDAF12 ag=11.4*;hgDAF12 ag=20.7*;LXR ag 2=1.2
C(=C\c1nc(-c2ccccc2)no1)/c1ccccc1	8.9*	2.8	0.5	17.3*	5.9*	5.8*	9.3*	9.1*	DAX1 inh confirm=17.0*;SF1 mutant ctr=6.7*;hgDAF12 ag=22.7*;LXR ag 2=0.9
O=C(c1cc(-c2ccc(O)cc2)on1)N1CCN(c2ccc(F)cc2)CC1	-1.3	-1.0	-1.2	1.8	-0.9	-1.1	nt	nt
N#C/C(=N\Nc1ccccc1[N+](=O)[O-])C(=N)N1CCCCC1	5.1	7.4*	1.0*	13.6*	8.0*	7.9*	nt	nt	DAX1 inh confirm=14.2*;SF1 mutant ctr=8.1*;LXR ag=1.5;hcDAF12 ag=8.6*;hgDAF12 ag=17.7*;LXR ag 2=0.7
CC1Oc2ccccc2C(=O)N(CC(=O)c2ccc3c(c2)OCCO3)C1=O (configuration not stated)	1.2	0.0	-0.7	1.7	-0.2	-0.5	nt	nt
CCC(C(N)=NCCc1ccc(OC)c(OC)c1)c1ccccc1 (configuration not stated)	-1.1	-0.1	-1.1	-1.0	0.1	4.3	nt	nt
O=C(Nc1nc2ccccc2[nH]1)c1cc2ccccc2o1	5.2	0.0	0.8	21.4*	8.0*	13.6*	nt	nt	DAX1 inh confirm=9.4*;SF1 mutant ctr=7.6*;LXR ag=1.4;hcDAF12 ag=9.1*;hgDAF12 ag=19.4*;LXR ag 2=1.0
Cc1csc(NC(=O)c2ccco2)c1C(=O)c1ccccc1	0.8	1.0	-1.1	-1.0	1.0	-0.5	nt	nt
O=C(Nc1cccc(-c2ccc(N3CCCCC3)nn2)c1)c1ccco1	4.2	-1.5	1.6*	16.4*	7.3*	4.8	nt	nt	DAX1 inh confirm=2.3;SF1 mutant ctr=3.0*;hgDAF12 ag=13.8*;LXR ag 2=0.6
COC(=O)c1cn[nH]c1NC(=S)Nc1ccc(Cl)c(Cl)c1	0.1	1.7	-1.0	5.9	2.5	2.5	nt	nt
Cc1ncc([N+](=O)[O-])n1Cc1ccccc1	-1.2	1.2	-1.5	1.6	-0.5	-1.3	nt	nt
COc1ccc(C(=O)/C(=C\c2ccco2)N2C=CC=CC2=C(C#N)C#N)cc1	nt	-1.4	nt	nt	nt	nt	nt	nt
CC1CCN(c2ccc(NC(=O)c3ccc(Br)o3)cc2)CC1	4.0	1.3	-0.2	19.9*	13.7*	4.5	nt	nt	DAX1 inh confirm=11.3*;SF1 mutant ctr=9.6*;hgDAF12 ag=17.9*;LXR ag 2=1.1
Cc1ccc2nc(-c3ccc(NC(=O)COC(=O)c4cncc(Br)c4)cc3)sc2c1	5.9	2.8	1.6*	13.1*	5.7*	9.5*	nt	nt	DAX1 inh confirm=17.1*;SF1 mutant ctr=7.5*;LXR ag=1.9;hcDAF12 ag=12.2*
O=C(NN=Cc1ccc2c(c1)CCN2)c1cccs1	1.4	5.6*	1.5*	22.3*	6.7*	9.8*	nt	nt	DAX1 inh confirm=17.2*;SF1 mutant ctr=7.0*;LXR ag=1.5;hcDAF12 ag=5.6*;hgDAF12 ag=25.6*;LXR ag 2=1.1
SMILES	SMARCA2 act	DAX1 inh-1	ssDAF-12 act	hgDAF12 agonist	DAX1 inh-2	hcDAF-12 act	SMARCA2 act conf	VP16 Luc act	others
Cc1ccc(C(=O)OCC(=O)N2C(C)CCCC2C)cc1S(=O)(=O)N1CCCCC1 (configuration not stated)	-2.3	-1.1	-1.4	4.9	1.6	-2.3	nt	nt
Cc1ccc(NC(=O)c2cc3ccccc3o2)nc1	2.6	0.8	1.5*	18.9*	16.1*	13.8*	nt	nt	DAX1 inh confirm=17.1*;SF1 mutant ctr=9.9*;LXR ag=1.7;hcDAF12 ag=14.1*;hgDAF12 ag=19.0*;LXR ag 2=1.1
O=c1c2ccccc2oc2c1oc1ccccc12	14.2*	2.6	0.1	15.2*	6.6*	4.8	5.1	9.0*	DAX1 inh confirm=7.3*;SF1 mutant ctr=6.5*;hgDAF12 ag=12.9*;LXR ag 2=0.4
Cc1ccc(S(=O)(=O)N/N=C\c2ccc(Cl)c([N+](=O)[O-])c2)cc1	10.9*	-1.3	-1.3	-0.8	0.0	-2.6	0.7	-0.5
O=C(CCCc1ccccn1)c1cccc2ccccc12	-0.1	1.9	1.1*	15.0*	5.6*	11.6*	nt	nt	DAX1 inh confirm=12.8*;SF1 mutant ctr=5.7*;LXR ag=1.4;hcDAF12 ag=9.6*;hgDAF12 ag=15.0*;LXR ag 2=0.7
COc1ccc(NC(=O)N2CCc3ccccc32)cc1	1.0	-1.0	1.0*	16.0*	5.1*	9.1*	nt	nt	DAX1 inh confirm=15.2*;SF1 mutant ctr=5.8*;LXR ag=1.5;hcDAF12 ag=7.4*;hgDAF12 ag=17.7*;LXR ag 2=1.0
